Activity calls are given as the source filed them. Unless noted, the rule behind the calls is not given here.
Columns and labels:
[1] = tested on: Wnt5a (protein binding on small-molecule microarray); experiment: Wnt5a binders on small-molecule microarray, primary screen, biophysical, 635/667 nm fluorescence (AID 1142); details: 635 nm fluorescence, higher = more signal;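 note: fluorescence read at 667 nm with signal to noise per printed feature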
[2] = cell viability in Huh7 cells, primary screen, cytotoxicity control for HCV replication inhibitor project, CellTiter-Glo luminescence, basal, 48 h (AID 1143); details: Huh7 HCV replicon, higher = more signal, called active from +8 up or from −8 down;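 note: Huh7 hepatoma cells carrying a hepatitis C replication reporter with no stimulus; test concentration not given here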
[3] = P. aeruginosa biofilm formation inhibitors, primary screen, PAO1 strain, BacTiter-Glo luminescence, LB-PBS (AID 1144); details: 12 h, higher = more signal
[4] = CREB reporter modulators without forskolin, primary screen, cell-based, PC12, CRE-LacZ reporter, unstimulated (AID 1145); details: no forskolin, luminescence, 4.5 h, higher = more signal, called active from +8 up or from −8 down
[5] = CREB reporter modulators under forskolin, primary screen, cell-based, PC12, CRE-LacZ reporter, forskolin-stimulated (AID 1146); details: luminescence, 4.5 h, higher = more signal, called active from +8 up or from −8 down;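 note: PC12 cells with 6xCRE LacZ reporter stimulated by forskolin 10 µM; beta-galactosidase reporter signal reflecting CREB driven transcription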
[6] = molecular target: Streptavidin (Streptomyces avidinii) (UniProt P22629); experiment: streptavidin binders on small-molecule microarray, primary screen, artefact control for SMM compound annotation, biophysical, 635/667 nm fluorescence (AID 1147); details: streptavidin binding, higher = more signal;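 note: signal reflects streptavidin binding to arrayed compounds as a control protein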
Streptavidin (Streptomyces avidinii), sequence (P22629 whole entry, looked up): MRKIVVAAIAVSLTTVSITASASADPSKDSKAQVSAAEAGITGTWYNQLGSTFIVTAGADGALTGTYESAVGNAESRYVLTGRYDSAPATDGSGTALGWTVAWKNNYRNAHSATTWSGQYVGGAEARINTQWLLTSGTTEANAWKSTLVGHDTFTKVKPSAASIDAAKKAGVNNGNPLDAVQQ

[7] = small-molecule binders of probe aInhba, primary screen, biochemical, small-molecule microarray, 635/667 nm fluorescence (AID 1148); details: higher = more signal;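 note: score merges 667nm spot fluorescence with signal-to-noise for antibody binding to printed compounds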
Torsin-1A (Homo sapiens) [8] = molecular target: Torsin-1A (Homo sapiens) (UniProt O14656); experiment: torsin A binders from cell lysate, primary screen, small-molecule microarray, wild-type, 635/667 nm (AID 1149); details: COS7 hTOR1A-WT lysate, 635 nm fluorescence, higher = more signal
Torsin-1A (Homo sapiens), sequence (O14656 whole entry, looked up): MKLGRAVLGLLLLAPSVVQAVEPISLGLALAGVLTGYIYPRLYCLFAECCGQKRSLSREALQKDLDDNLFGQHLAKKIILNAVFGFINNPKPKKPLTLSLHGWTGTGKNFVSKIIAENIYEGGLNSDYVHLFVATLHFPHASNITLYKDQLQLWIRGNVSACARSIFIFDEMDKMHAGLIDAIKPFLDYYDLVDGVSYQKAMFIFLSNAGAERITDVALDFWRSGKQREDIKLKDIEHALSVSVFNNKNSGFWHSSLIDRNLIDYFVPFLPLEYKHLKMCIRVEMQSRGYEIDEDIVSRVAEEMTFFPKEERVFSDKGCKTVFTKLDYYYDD

Torsin-1A (Homo sapiens) [9] = molecular target: Torsin-1A (Homo sapiens) (UniProt O14656); experiment: small-molecule binders of mutant TOR1A in lysate, primary screen, cell lysate, small-molecule microarray, COS7 lysate, 635/667 nm fluorescence (AID 1150); details: COS7 hTOR1A mutant lysate, 635 nm fluorescence, higher = more signal;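 note: score pools 667 nm emission and signal to noise measuring lysate protein binding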
[10] = tested on: Sonic hedgehog protein (Shh); experiment: small-molecule binders of Shh protein, primary screen, biochemical, small-molecule microarray, 635/667 nm fluorescence (AID 1151); details: small-molecule microarray binding, 635 nm fluorescence; higher = more signal;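 note: Shh protein binding to compounds spotted on small-molecule microarray slides; score combines spot fluorescence intensity with signal-to-noise across triplicate slides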
[11] = E. coli DRC41 culture turbidity changes, primary screen, E. coli filamentation inducer project, strain DRC41, OD650, 48 h (AID 1152);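 note: E. coli MC1000 strain DRC41 lacking acrAB efflux pump and sulA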; details: E. coli DRC41 (acrAB sulA), higher = more signal, called active from +8 up or from −8 down
[12] = small-molecule binders of probe aLefty1, primary screen, biochemical, small-molecule microarray, 635/667 nm fluorescence (AID 1153); details: higher = more signal;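 note: score merges spot fluorescence with signal-to-noise ratio from the scanned slide images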
[13] = PSAC antagonists in infected red cells, primary screen, cell-based, P. falciparum Indochina, OD700, 1 h (AID 1154); details: P. falciparum Indochina infected RBC osmotic lysis, higher = more signal, called active from +8 up or from −8 down
[14] = PSAC antagonists in infected red cells, primary screen, cell-based, P. falciparum Indochina, OD700, 2 h (AID 1155);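 note: lysis reports solute entry through the parasite surface anion channel PSAC; channel blockers reduce lysis of infected cells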; details: P. falciparum Indochina infected erythrocytes, osmotic lysis OD700; higher = more signal, called active from +8 up or from −8 down
[15] = osmotic lysis modulators in infected erythrocytes, primary screen, PSAC antagonist project, cell-based, P. falciparum Indochina, OD700, 3 h (AID 1156); details: higher = more signal, called active from +8 up or from −8 down
[16] = PSAC antagonists in infected red cells, primary screen, cell-based, P. falciparum Indochina, OD700, 18 h (AID 1157); details: P. falciparum Indochina infected erythrocytes, osmotic lysis OD700, 18 h; higher = more signal, called active from +8 up or from −8 down
[17] = modulators of S6 phosphorylation in cells, primary screen, cell-based, A549, cytoblot, luminescence, serum-stimulated (AID 1158); details: A549 phospho-S6 cytoblot, 5 h, higher = more signal;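 note: serum-stimulated A549 lung adenocarcinoma cells; signal is phosphorylated S6 detected by cytoblot immunostaining with HRP secondary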
[18] = molecular target: NADPH oxidase 2 (Homo sapiens) (UniProt P04839); experiment: NOX2-dependent H2O2 signal modulators, primary screen, NOX inhibitor project, cell-based, HEK293-NOX2, PMA-stimulated, Amplex Red fluorescence (AID 1159); details: 45 min, higher = more signal, called active from +8 up or from −8 down; note: test concentration not given here
NADPH oxidase 2 (Homo sapiens), sequence (P04839 whole entry, looked up): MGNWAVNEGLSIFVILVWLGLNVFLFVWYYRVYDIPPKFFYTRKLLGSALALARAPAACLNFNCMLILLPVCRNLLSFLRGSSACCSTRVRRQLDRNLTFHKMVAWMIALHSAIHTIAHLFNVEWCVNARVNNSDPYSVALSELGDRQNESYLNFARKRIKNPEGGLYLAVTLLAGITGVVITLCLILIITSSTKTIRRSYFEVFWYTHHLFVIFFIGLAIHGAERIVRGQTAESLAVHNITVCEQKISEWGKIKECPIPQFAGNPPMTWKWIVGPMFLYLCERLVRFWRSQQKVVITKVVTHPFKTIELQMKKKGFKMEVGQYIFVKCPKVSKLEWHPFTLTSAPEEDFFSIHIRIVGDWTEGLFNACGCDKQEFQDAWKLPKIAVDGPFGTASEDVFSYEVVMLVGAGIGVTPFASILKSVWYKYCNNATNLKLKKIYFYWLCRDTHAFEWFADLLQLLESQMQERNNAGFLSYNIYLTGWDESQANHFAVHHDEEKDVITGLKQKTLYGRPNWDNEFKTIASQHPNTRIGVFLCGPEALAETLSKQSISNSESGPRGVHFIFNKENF

[19] = molecular target: NADPH oxidase 4 (Homo sapiens) (UniProt Q9NPH5); experiment: NOX4-dependent H2O2 signal modulators, primary screen, NOX inhibitor project, cell-based, HEK293-NOX4, tetracycline-induced, Amplex Red fluorescence (AID 1160); details: 45 min, higher = more signal, called active from +8 up or from −8 down
NADPH oxidase 4 (Homo sapiens), sequence (Q9NPH5 whole entry, looked up): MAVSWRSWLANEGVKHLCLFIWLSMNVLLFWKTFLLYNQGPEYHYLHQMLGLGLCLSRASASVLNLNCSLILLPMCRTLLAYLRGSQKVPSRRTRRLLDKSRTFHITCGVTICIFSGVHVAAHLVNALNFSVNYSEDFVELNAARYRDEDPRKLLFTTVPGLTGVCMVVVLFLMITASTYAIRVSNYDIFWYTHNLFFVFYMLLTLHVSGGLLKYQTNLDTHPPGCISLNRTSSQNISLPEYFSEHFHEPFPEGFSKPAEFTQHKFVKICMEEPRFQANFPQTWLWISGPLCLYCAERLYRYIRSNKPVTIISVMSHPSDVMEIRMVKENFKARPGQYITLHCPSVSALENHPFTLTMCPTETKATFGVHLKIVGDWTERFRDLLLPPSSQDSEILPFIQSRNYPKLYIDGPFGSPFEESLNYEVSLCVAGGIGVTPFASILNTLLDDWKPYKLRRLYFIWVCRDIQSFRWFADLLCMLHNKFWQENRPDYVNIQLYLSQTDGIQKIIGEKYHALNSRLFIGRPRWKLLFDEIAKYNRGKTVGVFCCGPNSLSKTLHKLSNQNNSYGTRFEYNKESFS

[20] = molecular target: NADPH oxidase 5 (Homo sapiens) (UniProt Q96PH1); experiment: NOX5-dependent H2O2 signal modulators, primary screen, NOX inhibitor project, cell-based, HEK293-NOX5, Amplex Red fluorescence (AID 1161); details: HEK293-NOX5, ionomycin, 45 min, higher = more signal
NADPH oxidase 5 (Homo sapiens), sequence (Q96PH1 whole entry, looked up): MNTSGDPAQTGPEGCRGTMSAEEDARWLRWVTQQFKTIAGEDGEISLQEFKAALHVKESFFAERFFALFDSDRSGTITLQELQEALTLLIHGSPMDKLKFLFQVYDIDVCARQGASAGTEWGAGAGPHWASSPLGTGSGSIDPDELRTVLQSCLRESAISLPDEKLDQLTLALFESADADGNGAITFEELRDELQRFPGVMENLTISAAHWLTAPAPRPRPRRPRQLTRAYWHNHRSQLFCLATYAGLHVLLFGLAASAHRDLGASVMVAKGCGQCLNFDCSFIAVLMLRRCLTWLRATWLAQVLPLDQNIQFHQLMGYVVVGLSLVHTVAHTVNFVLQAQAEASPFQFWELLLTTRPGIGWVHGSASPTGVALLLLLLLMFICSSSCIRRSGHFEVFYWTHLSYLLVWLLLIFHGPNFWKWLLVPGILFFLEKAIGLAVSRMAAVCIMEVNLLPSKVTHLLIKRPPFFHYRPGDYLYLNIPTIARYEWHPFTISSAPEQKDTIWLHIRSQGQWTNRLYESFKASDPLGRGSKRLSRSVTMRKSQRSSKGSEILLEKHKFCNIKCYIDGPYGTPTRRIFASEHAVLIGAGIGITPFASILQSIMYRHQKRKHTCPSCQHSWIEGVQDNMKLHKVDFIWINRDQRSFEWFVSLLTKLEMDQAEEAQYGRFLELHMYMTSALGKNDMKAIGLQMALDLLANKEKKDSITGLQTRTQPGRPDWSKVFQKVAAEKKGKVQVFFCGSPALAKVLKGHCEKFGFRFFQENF

Compound | composite z-score [1] | z-score [2] | z-score [3] | z-score [4] | z-score [5] | composite z-score [6] | composite z-score [7] | composite z-score (Torsin-1A (Homo sapiens) [8]) | composite z-score (Torsin-1A (Homo sapiens) [9]) | composite z-score [10] | z-score [11] | composite z-score [12] | z-score [13] | z-score [14] | z-score [15] | z-score [16] | z-score [17] | z-score [18] | z-score [19] | z-score [20]
Cc1ccc(S[C@]2(C(=O)O)CC(=O)N(C3CCCCC3)[C@@H]2c2ccc(CO)cc2I)cc1 | 0.0473 | -0.541 (inactive) | -0.64 (inactive) | -0.269 (inactive) | 2.76 (inactive) | 1.43 | 0.239 | 0.222 | 0.919 | -0.342 | 0.263 (inactive) | 0.32 | 9.32 (active) | 0.692 (inactive) | 0.796 (inactive) | 0.99 (inactive) | 0.0559 | 3.66 (inactive) | -2.04 (inactive) | -1.86
NC(=O)[C@@]1(Cc2ccccc2)COC(c2ccc(OCCCO)cc2)=N1 | 0.0546 | 0.257 (inactive) | 0.126 (inactive) | 2.24 (inactive) | -1.34 (inactive) | -0.504 | 0.105 | -0.475 | 0.709 | -0.429 | 0.917 (inactive) | 0.533 | 17.5 (active) | 2.55 (inactive) | 0.121 (inactive) | -0.0697 (inactive) | -0.468 | -0.519 (inactive) | -1.4 (inactive) | -2.14
CCCC[C@@H](O)C1=C(COC)C[C@H]2C(=O)N(C)C(=O)[C@H]2[C@H]1CO | 0.0849 | -1.61 (inactive) | -1.55 (inactive) | -0.0581 (inactive) | -1.18 (inactive) | 0.45 | -0.128 | 0.32 | 0.227 | 0.882 | 2.54 (inactive) | 0.218 | -0.179 (inactive) | -1.31 (inactive) | -1.12 (inactive) | -2.19 (inactive) | 1.59 | -0.342 (inactive) | 0.564 (inactive) | 0.819
NC(=O)[C@H]1[C@@H]2C(=O)O[C@@H](c3ccccc3)[C@@H](c3ccccc3)N2[C@@H](c2ccc(OCCO)cc2)[C@]12C(=O)Nc1ccc(C#CCCO)cc12 | 0.262 | -0.532 (inactive) | -0.311 (inactive) | -0.465 (inactive) | 0.776 (inactive) | 0.617 | 0.136 | 0.579 | 0.331 | 0.177 | -0.628 (inactive) | 0.0753 | 6.95 (inactive) | 1.05 (inactive) | -1.02 (inactive) | 0.466 (inactive) | -0.671 | 2.03 (inactive) | 1.03 (inactive) | 1.13
COC(=O)C1(CC(C)C)C=C2C(=C(c3ccccc3)C(=O)C2C)CN1 (stereo not given) | 0.894 | -0.207 (inactive) | 0.279 (inactive) | 0.966 (inactive) | 1.64 (inactive) | 0.246 | 0.613 | -0.0212 | 1.3 | 1.75 | -1.03 (inactive) | 1.58 | 1.28 (inactive) | -0.382 (inactive) | 0.806 (inactive) | 0.323 (inactive) | 0.54 | -0.00718 (inactive) | -1.48 (inactive) | -2.44
CCOC(=O)C[C@H]1[C@H](OC(=O)c2cc3ccccc3oc2=O)[C@@H](NC(=O)c2ccccc2)c2cc(OCCCO)ccc2N1C(=O)c1ccccc1 | 0.315 | -2.83 (inactive) | 0.311 (inactive) | 3.75 (inactive) | -0.0599 (inactive) | 0.289 | -0.113 | 0.575 | 0.347 | 0.696 | 0.0768 (inactive) | 0.158 | 0.609 (inactive) | -1.44 (inactive) | -0.35 (inactive) | -2.88 (inactive) | 0.312 | -0.423 (inactive) | -1.07 (inactive) | -0.713
CCCCC(CC)C(O)C1C=CC2C(=O)N(c3ccccc3)C(=O)C2N1Nc1ccccc1F (stereo not given) | 0.507 | -2.32 (inactive) | -0.786 (inactive) | -0.433 (inactive) | -0.208 (inactive) | 0.0844 | -0.128 | 0.136 | 0.663 | -0.045 | 0.351 (inactive) | -0.0576 | 0.741 (inactive) | -0.686 (inactive) | -0.42 (inactive) | -1.57 (inactive) | 0.434 | -0.157 (inactive) | 0.143 (inactive) | 1.01
COCC(=C=CC[C@H](O)c1ccc(CO)o1)CCO | 0.181 | -0.25 (inactive) | 0.308 (inactive) | 1.51 (inactive) | -0.255 (inactive) | 0.141 | -0.003 | 0.494 | 0.246 | 1.99 | -0.434 (inactive) | -0.198 | 0.811 (inactive) | 0.0508 (inactive) | -0.148 (inactive) | -0.159 (inactive) | -0.992 | 0.249 (inactive) | -0.177 (inactive) | -0.224
